# Source: PubChem BioAssay
# Molecular target: Follistatin (Homo sapiens) (UniProt P19883)
# Experiment: follistatin binders on small-molecule microarrays, primary screen, biochemical, small-molecule microarray, 635/667 nm fluorescence (AID 1132)
# Conditions: FST binding, 635 nm fluorescence, higher = more signal
# Sequence of Follistatin (Homo sapiens) (P19883 whole entry, looked up): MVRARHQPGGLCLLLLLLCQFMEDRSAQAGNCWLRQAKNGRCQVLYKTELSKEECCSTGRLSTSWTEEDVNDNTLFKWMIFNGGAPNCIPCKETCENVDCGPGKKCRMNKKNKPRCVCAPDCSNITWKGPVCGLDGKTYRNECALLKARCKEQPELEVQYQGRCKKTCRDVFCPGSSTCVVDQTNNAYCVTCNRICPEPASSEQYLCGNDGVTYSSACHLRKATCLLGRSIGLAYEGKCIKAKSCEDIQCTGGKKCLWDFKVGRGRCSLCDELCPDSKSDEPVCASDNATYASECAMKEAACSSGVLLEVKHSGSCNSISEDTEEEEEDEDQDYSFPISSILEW
row,SMILES,composite z-score
1,CON=C(C)CCN1CCCCc2nc(C)c(C)cc21,0.925
2,CCOC(=O)[C@H](Cc1ccccc1)NC(=O)CCC1CC(OC(=O)NCc2cccc3ccccc23)CC2(CCCC(COC(=O)NCC3CCCCC3)O2)O1 (stereo partly drawn),0.421
3,CO[C@H]1COC(=O)CCC[C@H](C)[C@@H](OC)COC(=O)CC=C[C@@H]1C,0.393
4,C[C@H]1C=CCC(=O)OC[C@H](C)C(=O)N2CCC[C@H]2C(=O)OC1,1.43
5,CC(=O)OC[C@H]1O[C@H](CCON=C(C)C)C=C[C@@H]1OC(C)=O,0.521
6,CC(C)[C@@H](OCc1ccccc1)[C@H](C)C=NO[C@@H](C)c1cn([C@H](CO)Cc2ccccc2)nn1,-0.0854
7,O=C1C2=CC[C@H]3C(=O)N(C4CCCCC4)C(=O)[C@H]3[C@H]2[C@H](O)[C@@H]2O[C@H]12,-0.864
8,CC(C)(C)N1C(=O)[C@H]2[C@H]3[C@H](O)[C@H](O)CC(=NNC(=O)OCc4ccccc4)[C@H]3CC[C@H]2C1=O,0.963
9,CC(C)(C)N1C(=O)[C@H]2[C@H]3[C@H](O)[C@H](O)CC(=NNC(=O)OCc4ccccc4)[C@@H]3CC[C@H]2C1=O,0.258
10,O=C1C2=CC[C@H]3C(=O)N(C[C@@H]4CCCO4)C(=O)[C@H]3[C@H]2[C@H](O)[C@@H]2O[C@H]12,0.0235
11,CO[C@@H]1C=CCC(=O)N[C@@H](C)C(=O)OC[C@@H](NS(=O)(=O)c2ccc(C)cc2)[C@H](C)C=CCC(=O)OC[C@H]1C,0.833
12,C[C@@H]1CC[C@@H](C(=O)O)N[C@H]1c1cccc(N2CCOCC2)c1,0.769
13,CO[C@@H]1COC(=O)[C@@H]2CCCN2C(=O)[C@@H](C)COC(=O)CCC[C@H]1C,0.529
